# Data reported in paper PMC7862700, “An all-to-all approach to the identification of sequence-specific readers for epigenetic DNA modifications on cytosine”.
# Columns and labels:
# Assay in all cases: DAPPL (digital affinity profiling via proximity ligation, sequencing); 10 mM Tris-HCl pH 7.5, 50 mM NaCl, 1 mM DTT, 4% glycerol, room temperature, 30 min; GST-TFs on glutathione beads, 16-mer random dsDNA library, 0.1% formaldehyde crosslink after washing; high values mean tight binding
# Conditions in all cases: protein: recombinant; tags: N-terminal GST; dsDNA, one strand shown
# [1] = target: T1, FEV (Homo sapiens, UniProt Q99581 1-238)
# T1 sequence: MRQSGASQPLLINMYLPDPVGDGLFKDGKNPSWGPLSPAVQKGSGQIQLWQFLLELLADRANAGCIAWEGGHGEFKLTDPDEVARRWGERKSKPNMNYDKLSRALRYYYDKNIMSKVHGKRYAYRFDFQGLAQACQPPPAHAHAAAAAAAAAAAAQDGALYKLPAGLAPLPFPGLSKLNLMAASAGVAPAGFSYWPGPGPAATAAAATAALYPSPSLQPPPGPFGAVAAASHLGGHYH
# In short: (§1)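 After expression in yeast as GST fusions, human transcription factors were bound to glutathione beads, DNA-barcoded and mixed with a tag-only sample. The pools were incubated with 200 nmole of a 16-mer random double-stranded DNA library in Tris/NaCl/DTT/glycerol buffer (30 min, room temperature), washed and crosslinked with 0.1% formaldehyde. Proximity ligation with BsaI/T4 ligase ran for 1 h at 37 °C, before PCR amplification and sequencing on an Illumina NextSeq500. Binding signal is a hexamer's read frequency for a factor divided by its frequency for the tag-only sample.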
# [2] = target: ETV5 (Homo sapiens, UniProt P41161 1-510)
# In short: as §1
# [3] = target: T2, SPIC (Homo sapiens, UniProt Q8N5J4 1-248)
# T2 sequence: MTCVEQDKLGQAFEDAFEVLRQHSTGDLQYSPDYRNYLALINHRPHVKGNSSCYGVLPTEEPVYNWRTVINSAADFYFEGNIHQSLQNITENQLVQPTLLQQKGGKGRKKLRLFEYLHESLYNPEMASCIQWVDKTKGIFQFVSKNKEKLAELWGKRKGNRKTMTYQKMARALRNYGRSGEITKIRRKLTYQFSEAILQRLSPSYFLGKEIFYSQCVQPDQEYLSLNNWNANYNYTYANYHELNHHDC
# In short: as §1
# [4] = target: ELF4 (Homo sapiens, UniProt Q99607 1-663)
# In short: as §1
# [5] = target: ETV1 (Homo sapiens, UniProt P50549 1-477)
# In short: as §1
# [6] = target: T3, ERF (Homo sapiens, UniProt P50548 1-548)
# T3 sequence: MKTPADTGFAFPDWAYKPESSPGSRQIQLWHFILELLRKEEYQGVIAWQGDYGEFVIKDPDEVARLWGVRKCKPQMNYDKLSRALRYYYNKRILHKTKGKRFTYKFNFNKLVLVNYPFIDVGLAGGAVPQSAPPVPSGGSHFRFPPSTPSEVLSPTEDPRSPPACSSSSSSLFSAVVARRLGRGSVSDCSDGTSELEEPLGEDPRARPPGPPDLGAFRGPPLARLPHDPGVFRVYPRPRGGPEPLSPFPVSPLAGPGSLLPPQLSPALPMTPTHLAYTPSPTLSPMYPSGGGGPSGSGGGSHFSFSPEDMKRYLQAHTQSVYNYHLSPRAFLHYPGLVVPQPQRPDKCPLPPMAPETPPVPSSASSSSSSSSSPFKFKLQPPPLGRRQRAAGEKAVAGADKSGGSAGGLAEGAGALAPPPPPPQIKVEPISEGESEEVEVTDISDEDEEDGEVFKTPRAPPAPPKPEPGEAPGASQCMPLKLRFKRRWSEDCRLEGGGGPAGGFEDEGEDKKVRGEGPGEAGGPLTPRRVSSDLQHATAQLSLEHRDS
# In short: as §1
# [7] = target: T4, ETV3L (Homo sapiens, UniProt Q6ZN32 1-361)
# T4 sequence: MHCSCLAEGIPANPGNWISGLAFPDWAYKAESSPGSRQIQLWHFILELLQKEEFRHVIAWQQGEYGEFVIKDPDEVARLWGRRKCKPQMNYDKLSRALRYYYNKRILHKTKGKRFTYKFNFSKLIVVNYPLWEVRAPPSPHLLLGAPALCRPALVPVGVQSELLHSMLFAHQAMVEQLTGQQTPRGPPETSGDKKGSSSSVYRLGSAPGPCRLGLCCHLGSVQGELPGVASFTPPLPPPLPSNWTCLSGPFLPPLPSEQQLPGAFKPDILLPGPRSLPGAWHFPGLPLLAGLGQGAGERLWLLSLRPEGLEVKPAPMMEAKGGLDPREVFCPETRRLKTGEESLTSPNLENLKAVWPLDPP
# In short: as §1
# [8] = target: T5, ETS2 (Homo sapiens, UniProt P15036 1-469)
# T5 sequence: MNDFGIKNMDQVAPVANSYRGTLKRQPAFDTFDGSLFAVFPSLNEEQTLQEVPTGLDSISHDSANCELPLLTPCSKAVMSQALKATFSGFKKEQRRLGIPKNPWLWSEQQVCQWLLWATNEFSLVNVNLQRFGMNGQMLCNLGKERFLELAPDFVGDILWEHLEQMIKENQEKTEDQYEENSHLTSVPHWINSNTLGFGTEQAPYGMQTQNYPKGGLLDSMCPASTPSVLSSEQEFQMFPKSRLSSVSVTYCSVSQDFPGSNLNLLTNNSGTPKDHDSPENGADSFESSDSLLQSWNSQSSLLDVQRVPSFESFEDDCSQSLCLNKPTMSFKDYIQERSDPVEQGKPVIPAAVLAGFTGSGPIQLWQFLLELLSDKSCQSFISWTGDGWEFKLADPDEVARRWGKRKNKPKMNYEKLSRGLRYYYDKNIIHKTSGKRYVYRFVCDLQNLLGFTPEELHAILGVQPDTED
# In short: as §1
# [9] = target: T6, ETV3 (Homo sapiens, UniProt P41162-2 1-143)
# T6 sequence: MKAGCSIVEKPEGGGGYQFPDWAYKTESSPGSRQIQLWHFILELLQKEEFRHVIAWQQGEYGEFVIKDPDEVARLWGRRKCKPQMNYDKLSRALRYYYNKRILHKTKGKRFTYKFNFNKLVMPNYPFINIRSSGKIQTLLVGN
# In short: as §1
# [10] = target: ETV6 (Homo sapiens, UniProt P41212 1-452)
# In short: as §1
# ELF4, sequence (Q99607 whole entry): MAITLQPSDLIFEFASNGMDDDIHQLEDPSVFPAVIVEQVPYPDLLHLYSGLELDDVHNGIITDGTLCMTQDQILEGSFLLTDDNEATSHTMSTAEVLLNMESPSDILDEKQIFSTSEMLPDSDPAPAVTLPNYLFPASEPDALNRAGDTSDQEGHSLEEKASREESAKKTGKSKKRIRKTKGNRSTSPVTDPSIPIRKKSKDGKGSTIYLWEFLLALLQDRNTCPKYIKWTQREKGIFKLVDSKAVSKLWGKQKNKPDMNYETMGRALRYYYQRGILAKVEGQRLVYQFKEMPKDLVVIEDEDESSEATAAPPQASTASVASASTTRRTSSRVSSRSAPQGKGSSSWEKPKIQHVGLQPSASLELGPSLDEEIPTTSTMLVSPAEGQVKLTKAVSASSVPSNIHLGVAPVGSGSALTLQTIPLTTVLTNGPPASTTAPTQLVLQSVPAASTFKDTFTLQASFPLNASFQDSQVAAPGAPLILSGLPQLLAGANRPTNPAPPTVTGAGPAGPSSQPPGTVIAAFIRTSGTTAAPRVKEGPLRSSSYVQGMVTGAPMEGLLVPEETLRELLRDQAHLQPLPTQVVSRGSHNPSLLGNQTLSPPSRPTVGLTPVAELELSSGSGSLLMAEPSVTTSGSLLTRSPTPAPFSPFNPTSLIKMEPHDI
# ETV1, sequence (P50549 whole entry): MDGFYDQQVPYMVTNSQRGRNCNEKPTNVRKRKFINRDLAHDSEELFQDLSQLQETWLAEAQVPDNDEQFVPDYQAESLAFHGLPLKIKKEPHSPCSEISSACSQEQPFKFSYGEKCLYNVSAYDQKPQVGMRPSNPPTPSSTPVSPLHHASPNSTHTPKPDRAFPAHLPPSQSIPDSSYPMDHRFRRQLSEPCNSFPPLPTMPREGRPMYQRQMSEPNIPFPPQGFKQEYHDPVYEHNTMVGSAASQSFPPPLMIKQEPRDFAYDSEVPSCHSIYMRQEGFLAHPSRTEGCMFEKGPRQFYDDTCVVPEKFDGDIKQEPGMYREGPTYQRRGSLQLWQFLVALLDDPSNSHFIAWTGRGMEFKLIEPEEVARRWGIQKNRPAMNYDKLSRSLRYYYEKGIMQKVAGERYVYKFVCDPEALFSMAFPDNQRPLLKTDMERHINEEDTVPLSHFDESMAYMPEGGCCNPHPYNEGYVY
# ETV5, sequence (P41161 whole entry): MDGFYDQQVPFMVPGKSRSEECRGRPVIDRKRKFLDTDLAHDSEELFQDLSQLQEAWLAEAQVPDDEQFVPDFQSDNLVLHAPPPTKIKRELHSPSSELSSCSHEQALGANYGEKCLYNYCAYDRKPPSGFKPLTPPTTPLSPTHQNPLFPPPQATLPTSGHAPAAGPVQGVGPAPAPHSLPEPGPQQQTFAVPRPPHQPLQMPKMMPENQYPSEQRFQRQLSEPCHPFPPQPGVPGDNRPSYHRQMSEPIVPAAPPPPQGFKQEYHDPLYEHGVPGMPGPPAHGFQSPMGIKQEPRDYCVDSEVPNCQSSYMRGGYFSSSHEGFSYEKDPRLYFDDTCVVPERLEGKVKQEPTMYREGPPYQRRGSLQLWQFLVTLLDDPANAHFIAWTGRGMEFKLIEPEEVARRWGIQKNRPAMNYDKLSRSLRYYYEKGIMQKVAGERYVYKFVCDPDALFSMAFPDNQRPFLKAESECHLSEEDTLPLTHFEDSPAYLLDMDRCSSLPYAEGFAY
# ETV6, sequence (P41212 whole entry): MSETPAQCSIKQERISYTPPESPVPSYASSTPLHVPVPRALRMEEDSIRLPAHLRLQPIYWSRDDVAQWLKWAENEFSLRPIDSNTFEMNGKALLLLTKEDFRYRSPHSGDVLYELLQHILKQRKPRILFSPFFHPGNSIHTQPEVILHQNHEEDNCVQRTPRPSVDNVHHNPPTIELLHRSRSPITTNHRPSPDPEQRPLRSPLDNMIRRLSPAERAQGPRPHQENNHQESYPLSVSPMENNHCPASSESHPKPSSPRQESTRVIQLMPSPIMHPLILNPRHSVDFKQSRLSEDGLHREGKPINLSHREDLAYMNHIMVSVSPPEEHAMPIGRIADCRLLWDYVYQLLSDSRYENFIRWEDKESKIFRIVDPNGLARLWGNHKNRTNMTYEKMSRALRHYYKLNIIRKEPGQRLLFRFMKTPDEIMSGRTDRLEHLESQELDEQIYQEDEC
sequence,measurement,setting,value
CTGCGG,binding signal,[1],"1.07 fold enrichment (6-mer frequency, TF over GST control)"
same,binding signal,[2],"1.16 fold enrichment (6-mer frequency, TF over GST control)"
same,binding signal,[3],"1.06 fold enrichment (6-mer frequency, TF over GST control)"
same,binding signal,[4],"1.14 fold enrichment (6-mer frequency, TF over GST control)"
same,binding signal,[5],"1.15 fold enrichment (6-mer frequency, TF over GST control)"
same,binding signal,[6],"1.04 fold enrichment (6-mer frequency, TF over GST control)"
same,binding signal,[7],"1.17 fold enrichment (6-mer frequency, TF over GST control)"
same,binding signal,[8],"1.12 fold enrichment (6-mer frequency, TF over GST control)"
same,binding signal,[9],"1.14 fold enrichment (6-mer frequency, TF over GST control)"
same,binding signal,[10],"1.09 fold enrichment (6-mer frequency, TF over GST control)"
